This is an account of results in the supplement of paper PMC11732987, “Enantioselective OTUD7B fragment discovery through chemoproteomics screening and high-throughput optimisation” (Communications Chemistry, 2025).

A number with no mark means an inactive call.

Holding throughout (experiment): log2 ratio of Biotin-Ahx-Ub-VS probe labelling (fragment/DMSO); higher = less target engagement (more negative = stronger competition), active = hit call of the paper (q ≤ 0.05, log2 ratio ≤ -1)
Common to all, as to conditions: compound concentration: 200 uM; treatment time: 3 h

For one assay, the target named is T1, USP19 (UniProt O94966).
T1 sequence (whole entry): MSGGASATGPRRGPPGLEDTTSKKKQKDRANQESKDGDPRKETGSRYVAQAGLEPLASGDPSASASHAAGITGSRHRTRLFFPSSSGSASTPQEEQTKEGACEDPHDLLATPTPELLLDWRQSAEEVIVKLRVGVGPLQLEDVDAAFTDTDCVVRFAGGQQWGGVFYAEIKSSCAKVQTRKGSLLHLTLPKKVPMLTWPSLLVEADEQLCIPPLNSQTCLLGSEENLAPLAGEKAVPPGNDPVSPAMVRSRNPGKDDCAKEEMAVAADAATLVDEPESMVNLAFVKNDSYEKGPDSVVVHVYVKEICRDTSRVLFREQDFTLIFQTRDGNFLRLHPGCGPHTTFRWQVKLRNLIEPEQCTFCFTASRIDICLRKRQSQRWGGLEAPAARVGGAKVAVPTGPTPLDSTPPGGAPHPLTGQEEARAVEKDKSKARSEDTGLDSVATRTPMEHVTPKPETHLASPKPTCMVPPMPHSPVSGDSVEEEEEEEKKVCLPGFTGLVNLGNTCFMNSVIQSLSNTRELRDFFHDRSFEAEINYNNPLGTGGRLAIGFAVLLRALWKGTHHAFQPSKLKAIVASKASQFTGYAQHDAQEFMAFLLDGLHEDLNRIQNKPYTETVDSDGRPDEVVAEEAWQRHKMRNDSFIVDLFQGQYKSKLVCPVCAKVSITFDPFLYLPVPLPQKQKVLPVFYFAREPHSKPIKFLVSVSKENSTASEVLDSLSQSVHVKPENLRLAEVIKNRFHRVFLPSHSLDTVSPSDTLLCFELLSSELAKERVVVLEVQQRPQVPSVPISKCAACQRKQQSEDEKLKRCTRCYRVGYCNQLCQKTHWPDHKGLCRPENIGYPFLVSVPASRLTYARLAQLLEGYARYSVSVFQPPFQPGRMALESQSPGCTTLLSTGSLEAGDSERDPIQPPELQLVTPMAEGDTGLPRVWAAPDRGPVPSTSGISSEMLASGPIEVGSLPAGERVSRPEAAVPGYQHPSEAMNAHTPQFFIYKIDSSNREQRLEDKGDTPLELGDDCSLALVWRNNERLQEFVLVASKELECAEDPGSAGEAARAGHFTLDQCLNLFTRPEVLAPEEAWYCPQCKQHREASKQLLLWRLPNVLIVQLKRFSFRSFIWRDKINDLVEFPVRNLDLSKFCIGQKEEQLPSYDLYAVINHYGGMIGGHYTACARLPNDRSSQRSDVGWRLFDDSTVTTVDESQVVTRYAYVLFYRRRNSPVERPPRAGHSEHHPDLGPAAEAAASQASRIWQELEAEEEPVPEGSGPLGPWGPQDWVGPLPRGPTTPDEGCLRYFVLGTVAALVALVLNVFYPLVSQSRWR
In outline: (§1)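 Triplicate samples of HEK293T lysate, 495 µg each, received fragment at 200 µM or vehicle for 3 h, followed by Biotin-Ahx-Ub-VS (0.5 µM final) for 1 h. After NeutrAvidin enrichment of labelled DUBs and LysC/trypsin digestion, peptides were run by diaPASEF LC-MS/MS. The values are average log2 fragment/vehicle ratios from global-median-normalised Spectronaut label-free quantities, tested by unpaired t-test on proteins having ≥2 unique peptides.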

The next assay addresses USP24 (UniProt Q9UPU5). In outline: as §1
The target in another assay is T2, USP25 (UniProt Q9UHP3).
T2 sequence (whole entry): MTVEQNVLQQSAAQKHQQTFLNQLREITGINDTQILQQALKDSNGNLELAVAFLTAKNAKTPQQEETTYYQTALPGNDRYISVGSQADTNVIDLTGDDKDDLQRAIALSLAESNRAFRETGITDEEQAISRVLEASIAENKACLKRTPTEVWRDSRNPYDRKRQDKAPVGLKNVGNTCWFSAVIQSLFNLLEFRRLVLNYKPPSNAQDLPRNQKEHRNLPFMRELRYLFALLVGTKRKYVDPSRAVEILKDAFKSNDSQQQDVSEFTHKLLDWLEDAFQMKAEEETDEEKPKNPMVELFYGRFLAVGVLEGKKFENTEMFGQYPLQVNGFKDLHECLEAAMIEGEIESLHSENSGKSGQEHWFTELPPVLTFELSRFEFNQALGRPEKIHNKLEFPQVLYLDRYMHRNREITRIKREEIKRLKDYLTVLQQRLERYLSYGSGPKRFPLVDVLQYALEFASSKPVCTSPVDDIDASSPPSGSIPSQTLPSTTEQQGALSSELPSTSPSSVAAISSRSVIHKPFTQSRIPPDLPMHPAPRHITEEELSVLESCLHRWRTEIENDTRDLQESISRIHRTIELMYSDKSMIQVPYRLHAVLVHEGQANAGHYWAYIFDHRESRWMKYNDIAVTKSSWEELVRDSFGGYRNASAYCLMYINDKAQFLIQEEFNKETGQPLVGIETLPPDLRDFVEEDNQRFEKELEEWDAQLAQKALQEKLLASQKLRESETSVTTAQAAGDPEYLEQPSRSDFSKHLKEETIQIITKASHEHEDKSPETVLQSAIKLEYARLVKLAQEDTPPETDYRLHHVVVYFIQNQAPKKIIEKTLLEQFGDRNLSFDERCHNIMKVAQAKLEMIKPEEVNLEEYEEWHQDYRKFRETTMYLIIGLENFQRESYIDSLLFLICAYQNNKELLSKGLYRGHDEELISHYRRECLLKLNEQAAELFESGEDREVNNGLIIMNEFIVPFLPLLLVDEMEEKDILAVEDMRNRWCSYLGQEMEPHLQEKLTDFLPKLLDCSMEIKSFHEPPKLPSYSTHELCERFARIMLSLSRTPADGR
The procedure, abridged:
as §1

The target in a further assay is T3, USP28 (UniProt Q96RU2).
T3 sequence (whole entry): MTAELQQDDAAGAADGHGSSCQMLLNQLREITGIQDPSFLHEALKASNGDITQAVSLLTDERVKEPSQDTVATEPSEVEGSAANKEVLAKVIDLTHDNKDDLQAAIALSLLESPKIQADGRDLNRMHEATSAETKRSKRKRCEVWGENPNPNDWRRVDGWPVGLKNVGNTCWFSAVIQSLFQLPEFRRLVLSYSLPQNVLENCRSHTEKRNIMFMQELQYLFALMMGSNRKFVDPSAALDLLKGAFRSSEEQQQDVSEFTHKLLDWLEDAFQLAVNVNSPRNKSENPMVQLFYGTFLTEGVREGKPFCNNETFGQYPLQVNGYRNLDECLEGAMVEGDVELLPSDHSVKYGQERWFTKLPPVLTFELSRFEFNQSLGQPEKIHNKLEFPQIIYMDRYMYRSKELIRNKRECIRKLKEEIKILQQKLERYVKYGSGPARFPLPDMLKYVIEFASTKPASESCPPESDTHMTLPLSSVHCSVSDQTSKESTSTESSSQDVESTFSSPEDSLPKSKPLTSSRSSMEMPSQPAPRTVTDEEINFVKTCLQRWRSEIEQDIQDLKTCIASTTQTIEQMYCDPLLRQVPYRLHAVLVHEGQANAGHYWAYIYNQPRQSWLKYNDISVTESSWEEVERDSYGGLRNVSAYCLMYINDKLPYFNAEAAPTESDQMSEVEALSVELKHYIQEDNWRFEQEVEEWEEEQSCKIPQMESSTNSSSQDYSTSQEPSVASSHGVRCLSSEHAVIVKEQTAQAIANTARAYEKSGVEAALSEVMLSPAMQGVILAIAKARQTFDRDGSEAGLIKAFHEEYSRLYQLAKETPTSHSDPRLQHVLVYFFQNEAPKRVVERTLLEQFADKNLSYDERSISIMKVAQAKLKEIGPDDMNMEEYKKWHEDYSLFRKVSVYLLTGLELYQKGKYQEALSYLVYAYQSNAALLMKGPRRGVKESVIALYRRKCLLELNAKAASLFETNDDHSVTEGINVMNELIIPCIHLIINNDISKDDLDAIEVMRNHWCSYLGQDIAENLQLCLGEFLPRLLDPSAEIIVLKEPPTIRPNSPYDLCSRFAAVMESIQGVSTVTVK
In outline: as §1

Sequence of USP24 (Q9UPU5 whole entry): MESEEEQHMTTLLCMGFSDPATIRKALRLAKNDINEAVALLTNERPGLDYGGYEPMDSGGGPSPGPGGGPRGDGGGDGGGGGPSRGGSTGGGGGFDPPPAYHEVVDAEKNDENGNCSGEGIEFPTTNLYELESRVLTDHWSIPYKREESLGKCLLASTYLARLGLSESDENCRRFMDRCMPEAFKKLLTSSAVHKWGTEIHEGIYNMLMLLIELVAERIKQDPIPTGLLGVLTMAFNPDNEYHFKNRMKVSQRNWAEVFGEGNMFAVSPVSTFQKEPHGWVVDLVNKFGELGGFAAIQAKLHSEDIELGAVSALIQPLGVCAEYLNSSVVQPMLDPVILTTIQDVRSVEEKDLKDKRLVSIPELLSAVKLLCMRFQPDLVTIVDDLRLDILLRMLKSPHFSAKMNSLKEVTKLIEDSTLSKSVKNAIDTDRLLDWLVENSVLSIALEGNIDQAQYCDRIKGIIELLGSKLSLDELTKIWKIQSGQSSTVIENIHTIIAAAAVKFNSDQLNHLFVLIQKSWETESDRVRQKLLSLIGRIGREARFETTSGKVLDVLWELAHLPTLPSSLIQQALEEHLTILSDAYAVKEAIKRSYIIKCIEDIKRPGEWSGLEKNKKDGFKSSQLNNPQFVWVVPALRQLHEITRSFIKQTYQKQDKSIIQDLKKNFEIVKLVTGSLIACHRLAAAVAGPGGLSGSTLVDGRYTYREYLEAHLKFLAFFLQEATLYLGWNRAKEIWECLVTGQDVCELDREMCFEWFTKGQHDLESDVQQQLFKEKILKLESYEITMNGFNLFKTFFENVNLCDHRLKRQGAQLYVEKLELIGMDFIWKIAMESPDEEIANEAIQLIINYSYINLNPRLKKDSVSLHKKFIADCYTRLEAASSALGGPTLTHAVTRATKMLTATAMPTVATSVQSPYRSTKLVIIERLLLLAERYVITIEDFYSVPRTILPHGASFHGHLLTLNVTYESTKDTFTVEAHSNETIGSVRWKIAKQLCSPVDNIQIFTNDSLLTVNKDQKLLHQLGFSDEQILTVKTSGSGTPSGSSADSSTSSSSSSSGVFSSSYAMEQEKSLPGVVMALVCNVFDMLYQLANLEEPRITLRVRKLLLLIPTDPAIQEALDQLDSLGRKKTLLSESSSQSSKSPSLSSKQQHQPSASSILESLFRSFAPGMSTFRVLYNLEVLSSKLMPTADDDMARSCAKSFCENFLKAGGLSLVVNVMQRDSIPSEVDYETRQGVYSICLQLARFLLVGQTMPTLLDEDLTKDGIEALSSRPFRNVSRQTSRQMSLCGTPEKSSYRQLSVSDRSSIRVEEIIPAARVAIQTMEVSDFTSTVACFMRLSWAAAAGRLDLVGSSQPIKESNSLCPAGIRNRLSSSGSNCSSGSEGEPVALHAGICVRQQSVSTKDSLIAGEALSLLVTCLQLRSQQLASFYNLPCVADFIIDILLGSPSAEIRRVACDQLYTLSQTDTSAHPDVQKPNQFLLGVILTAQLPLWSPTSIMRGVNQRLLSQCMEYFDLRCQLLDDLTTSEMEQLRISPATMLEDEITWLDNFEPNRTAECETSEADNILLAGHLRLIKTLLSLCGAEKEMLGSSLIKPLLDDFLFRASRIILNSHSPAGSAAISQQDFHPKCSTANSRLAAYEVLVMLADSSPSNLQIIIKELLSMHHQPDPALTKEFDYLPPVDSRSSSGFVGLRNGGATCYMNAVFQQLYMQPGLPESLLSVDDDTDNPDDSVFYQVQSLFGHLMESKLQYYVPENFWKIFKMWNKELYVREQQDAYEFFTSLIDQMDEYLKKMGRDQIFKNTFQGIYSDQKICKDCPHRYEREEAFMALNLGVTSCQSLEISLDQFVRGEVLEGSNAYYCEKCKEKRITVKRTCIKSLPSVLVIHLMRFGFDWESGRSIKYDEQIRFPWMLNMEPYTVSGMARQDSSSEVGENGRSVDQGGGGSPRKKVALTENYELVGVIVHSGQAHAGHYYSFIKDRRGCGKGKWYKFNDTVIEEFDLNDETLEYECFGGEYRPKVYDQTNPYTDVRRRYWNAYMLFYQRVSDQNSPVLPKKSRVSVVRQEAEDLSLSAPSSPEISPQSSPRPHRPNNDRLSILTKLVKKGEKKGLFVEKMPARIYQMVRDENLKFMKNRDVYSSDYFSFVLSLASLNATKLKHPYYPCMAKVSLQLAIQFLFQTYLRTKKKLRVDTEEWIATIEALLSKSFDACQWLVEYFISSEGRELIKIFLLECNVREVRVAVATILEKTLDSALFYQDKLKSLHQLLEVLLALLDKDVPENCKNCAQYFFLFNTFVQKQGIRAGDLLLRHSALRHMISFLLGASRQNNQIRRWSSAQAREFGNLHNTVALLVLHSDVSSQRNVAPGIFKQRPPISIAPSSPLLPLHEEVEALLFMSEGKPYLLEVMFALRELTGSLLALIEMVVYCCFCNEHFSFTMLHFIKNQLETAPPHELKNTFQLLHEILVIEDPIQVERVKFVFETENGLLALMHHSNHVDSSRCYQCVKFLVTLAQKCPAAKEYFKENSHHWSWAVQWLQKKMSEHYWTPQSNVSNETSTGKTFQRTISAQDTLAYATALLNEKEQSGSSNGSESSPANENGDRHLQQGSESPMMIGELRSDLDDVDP

On to `O=C(CCl)Nc1ccc2c(c1)OC(F)(F)O2`, for which the “log2 ratio of Biotin-Ahx-Ub-VS probe labelling” value with USP19 is -0.102; with USP24, -1.19 (active); with USP25 it was -0.541; with USP28, -1.3 (active).
